experiment: compound effects on differentiated 3T3-L1 adipocyte viability – cell-based, 3T3-L1 adipocytes, calcein-AM fluorescence, 48 h, basal, profiling panel (AID 1163); conditions: 3T3-L1 adipocytes viability, higher = more signal; further: test concentration not given here

SMILES	z-score
CCCc1cc2c(n1Cc1cc(F)cc(F)c1)C(C)C1CN(C(=O)c3ccccc3)C(C)(C(=O)OC)C21 (centres undefined)	0.149
CCCC[C@@H]1C[C@H]1[C@@H](NC(=O)c1ccco1)c1ccc(-c2ccccc2)cc1	0.222
C=CC[C@@]12N=C(c3ccc(OCCCO)cc3)O[C@@H]1c1ccccc1N(C)C2=O	0.596
COC(=O)[C@@]1(Cc2ccccc2)N=C(c2ccc(OCCCO)cc2)O[C@H]1c1ccccc1	0.598
COc1cccc(-c2cccc(=O)o2)c1	-0.458
C=C[C@H](CO[Si](CC)(CC)CC)N(Cc1ccc(OC(C)=O)c(OC)c1)S(=O)(=O)c1ccc(Br)cc1	0.327
NC(=O)NCC#Cc1ccc2c(c1)[C@]1(C(=O)N2)[C@H](c2ccc(O)cc2)N2[C@H](c3ccccc3)[C@H](c3ccccc3)OC(=O)[C@H]2[C@@H]1C(=O)O	0.145
COC(=O)C[C@H]1O[C@]2(C(=O)N(C)c3ccccc32)[C@@H](C)[C@@H]1[Si](C)(C)F	0.587
O=C1C2C=CC(C(O)c3cc(C(F)(F)F)cc(C(F)(F)F)c3)N(n3cnnc3)C2C(=O)N1Cc1ccccc1 (centres undefined)	0.649
Cc1nc2cc(Br)ccc2c(=O)o1	0.703
C=C(CCCC)/C(=C/C[C@@H](OC(C)=O)c1ccc(OCCO)cc1)c1cnc2ccccc2c1	0.197
COc1cc2c(cc1O)C(C1CC1)N(Cc1sc3ccccc3c1Cl)CC2 (centres undefined)	0.0337
COc1cc2c(cc1O)C(c1cccs1)N(C)CC2 (centres undefined)	-0.344
CN1C=C(C(=O)OCCS(C)(=O)=O)C(C(=O)OCCS(C)(=O)=O)=CC(c2ccc(CO)cc2)=CC1C1CC1 (centres undefined)	-0.0622
